The results in this text go back to PubChem BioAssay.

The test in a line: differential killing of epithelial or mesenchymal cells, primary screen, imaging, PC-3E GFP, TEM4-18 mCherry, co-culture (AID 1345086).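 Note: cells exposed to compound for 72 h before imaging.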 The settings on record: imaging cell counts, measured here: mesenchymal TEM4-18 mCherry cell survival, at 1 µM.
As for `COc1cc([C@@H]2c3cc4c(cc3[C@H](OC(C)=O)C3COC(=O)[C@H]32)OCO4)cc(OC)c1OC` (stereo partly specified), the normalised cell number came to 0.2.

With `CCC(C)C(=O)O[C@@H]1C[C@@]2(C)[C@H](c3ccoc3)OC(=O)CC23OC2(C)O[C@]14C1(C)[C@@H](CC(=O)OC)C5(C)CC1(O)[C@](O)(C5OC(=O)C1(C)OC1C)[C@@H](OC(C)=O)[C@]34O2` (stereo partly specified), the normalised cell number was 1.16.

Compound `COc1cc(O)c(C(=O)O)c(-c2cc(O)c(O)cc2C)c1` returned a normalised cell number of 0.92.

`CC[C@H](C)/C=C(C)/C=C/C1=CC2=C(Cl)C(=O)[C@](C)(OC(C)=O)C(=O)C2=CO1` showed a normalised cell number of 0.96.

`CC[C@H](c1cccc(O)c1)[C@@H](C)CN(C)C` came in with a normalised cell number of 0.96.

`CC1NCCc2cc(O)c(O)cc21` (stereo unspecified) displayed a normalised cell number of 1.06.

`CN1CC[C@@]2(C)c3cc(O)ccc3N(C)[C@@H]12` showed a normalised cell number of 1.05.

`C/C=C(\C)C(=O)O[C@H]1C[C@@H](OC(C)=O)[C@@]2(C(=O)OC)CO[C@@H]3C2[C@]12CO[C@](O)(C(=O)OC)[C@H]2[C@](C)(C12O[C@@]1(C)[C@H]1C[C@H]2OC2OC=C[C@@]21O)[C@@H]3O` (stereo partly specified) came in with a normalised cell number of 1.08.

On to `CC(=O)OCC1=C(C(=O)O)N2C(=O)[C@@H](N)C2SC1` (stereo partly specified), for which the normalised cell number is 1.14.

For the compound `Cc1ncc(C[n+]2csc(CCO)c2C)c(=O)[nH]1`, the normalised cell number was determined as 1.03.

`Fc1ccc(C2CCNCC2COc2ccccc2)cc1` (stereo unspecified) had a normalised cell number of 1.05.

Compound `COc1cc(=O)oc(/C=C/C=C/C=C/C(C)=C/[C@@]2(C)O[C@@H](C)[C@@](C)(O)[C@@H]2O)c1C` gave a normalised cell number of 0.85.

Compound `C[C@@H]1CC[C@H]2[C@@H](C)C(=O)O[C@@H]3O[C@]4(C)CC[C@@H]1[C@]32OO4` registered a normalised cell number of 1.03.

In turn, `Nc1ccc(-c2ccccc2)cc1` yielded a normalised cell number of 1.03.

As for `COc1cc(O)c2c(=O)oc3cc(O)cc(C)c3c2c1`, the normalised cell number is 1.07.

`CC(C)[C@@H]1CC[C@](O)(CCl)[C@@H]2C(=O)OCC(C(=O)O)=C[C@H]21`: the normalised cell number turned out to be 0.96.

With `N#Cc1cc(I)c(O)c(I)c1`, the normalised cell number was determined as 1.12.

Take `C[CH2][Hg+].O=C([O-])c1ccccc1[S-].[Na+]`: the normalised cell number amounted to 0.06.

On to `C[C@H]1COc2c(N3CCNCC3)c(F)cc3c(=O)c(C(=O)O)cn1c23`, for which the normalised cell number is 1.06.

In turn, `CCSCCC(N)C(=O)O` (stereo unspecified) had a normalised cell number of 1.06.

`O=[N+]([O-])c1ccc(CN2CCNCC2)cc1` registered a normalised cell number of 1.07.

With `CN1C(=O)c2ccccc2NC(=O)[C@@H]1Cc1ccccc1`, the normalised cell number is 1.13.

For the compound `CCC(C)[C@H]1O[C@]2(C=C[C@@H]1C)C[C@@H]1C[C@@H](C/C=C(\C)[C@@H](OC3C[C@H](OC)C(O[C@H]4C[C@H](OC)[C@@H](O)[C@H](C)O4)[C@H](C)O3)[C@@H](C)/C=C/C=C3\COC4[C@H](O)C(C)=C[C@@H](C(=O)O1)[C@]34O)O2` (stereo partly specified), the normalised cell number is 0.6.

`CCC(C)C(=O)O[C@@H]1C[C@@]2(C)[C@H](c3ccoc3)OC(=O)CC23OC2(C)OC34[C@H](OC(=O)C(C)C)C3(O)[C@@H](OC(=O)C5(C)OC5C)[C@@]5(C)C[C@]3(O)[C@@](C)([C@H]5CC(=O)OC)C14O2` (stereo partly specified) showed a normalised cell number of 1.04.

In turn, `COc1cc2c(c3oc4cccc(O)c4c(=O)c13)[C@@H]1C=CO[C@@H]1O2` displayed a normalised cell number of 0.98.

As to `O=C1CC2OCC=C3CN4CC[C@]56c7ccccc7N1C5[C@H]2[C@@H]3CC46` (stereo partly specified), the normalised cell number is 1.14.
